The values that follow come from PubChem BioAssay (Tox21).

Structures are written as SMILES. A number with no mark means an inactive call. Inconclusive results are not listed. Calls of active or inactive are those of the source. Unless noted, the call rests on the fitted dose curve; in most records, active means well fitted curve in the direction sought with a large enough effect in the repeat runs; inconclusive means weak or mixed curves; inactive means no such curve, though single readings can be large; an effect the other way counts as inactive or inconclusive.

Test [1] can be described thus: qHTS assay to identify small molecule antagonists of the estrogen related receptor (ERR) signaling pathway from Tox21 library - cell viability counter screen (AID 1224834). Further: nearly all actives have a fitted effect of over 30% in size. A digest of the protocol:
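Cytotoxicity of test substances is gauged in the same ERR cells used for the antagonist screen, after 17.5 h of compound treatment at 37 C, by CellTiter-Fluor fluorescence measured after 30 min.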
In general terms: Quantitative high-throughput screening tests each substance at several concentrations.

The target of test [2] is Luciferin 4-monooxygenase (Photinus pyralis) (UniProt P08659). The test is described as follows: qHTS assay to identify small molecule inhibitors of firefly luciferase (AID 1224835). Further: nearly all actives have a fitted effect of over 25% in size. A digest of the protocol:
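Quantitative HTS format; KM concentrations of both substrates. Purified P. pyralis FLuc activity quantified from luminescence images.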

The nature of test [3]: qHTS assay to identify small molecule agonists of the constitutive androstane receptor (CAR) signaling pathway - cell viability counter screen (AID 1224836). Further: nearly all actives have a fitted effect of over 45% in size. A digest of the protocol: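 Viability read-out: CellTiter-Fluor fluorescence after 23 h compound exposure at 37 C/5% CO2 in double-stable HepG2-CYP2B6-hCAR cells, with PK11195 present at 0.75 uM final; compounds tested in 15-point titration.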

Test [4] in a line: qHTS assay to identify small molecule antagonists of the constitutive androstane receptor (CAR) signaling pathway - cell viability counter screen (AID 1224837). Further: nearly all actives have a fitted effect of over 45% in size. A digest of the protocol:
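Multiplexed cytotoxicity read-out for the CAR antagonist screen: double-stable HepG2-CYP2B6-hCAR cells co-treated with 50 nM CITCO (final) and compound over 15 concentrations, incubated 23 hr, then assessed by CellTiter-Fluor fluorescence.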

For test [5], the target named is Nuclear receptor subfamily 1 group I member 3 (Homo sapiens) (UniProt Q14994). The test is described as follows: qHTS assay to identify small molecule antagonists of the constitutive androstane receptor (CAR) signaling pathway (AID 1224838). Further: nearly all actives have a fitted effect of over 40% in size. The method, boiled down: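 Compounds were titrated across 15 concentrations onto HepG2 cells double-stably expressing hCAR and a CYP2B6-2.2kb reporter, together with 50 nM CITCO (final). After 24 h at 37 C, luciferase activity was measured by luminescence.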

Test [6] has the same target. As to the kind of experiment: qHTS assay to identify small molecule agonists of the constitutive androstane receptor (CAR) signaling pathway (AID 1224839). Further: nearly all actives have a fitted effect of over 15% in size. A digest of the protocol:
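Luminescence read-out (ONE-Glo, 30 min, room temperature) from double-stable HepG2-CYP2B6-hCAR cells exposed 24 h to 15-point compound series in presence of 0.75 uM PK11195 final.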

The nature of test [7]: qHTS assay to identify small molecule antagonists of the estrogen related receptor signaling pathway with the pleiotropic PPARgamma coactivator (PGC) from Tox21 10K library - cell viability counter screen (AID 1224840; active means well fitted cell-killing curve with a large enough effect in the repeat runs, not every such curve was filed as active; further: nearly all actives have a fitted effect of over 40% in size). The method, boiled down: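 Step one, plate 2,000 PGC/ERR cells per well; step two, incubate 6 h at 37 C/5% CO2; step three, pin-transfer compounds; step four, incubate 17.5 h; step five, add CellTiter-Fluor and read fluorescence after 30 min.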

Test [8] can be described thus: qHTS assay to identify small molecule antagonists of the estrogen related receptor signaling pathway with the pleiotropic PPARgamma coactivator (PGC) from Tox21 10K library (AID 1224841; call rule not given here; further: actives are mostly falling curves and most rising ones were filed inactive; nearly all actives have a fitted effect of over 50% in size). The method, boiled down: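 Antagonism in this quantitative HTS is taken from loss of luciferase signal in PGC/ERR cells. Cells (2,000/well) are treated with compounds in DMSO after a 6 h settling period and read by One-Glo luminescence after 18 h.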

Test [9] is described as follows: qHTS assay to identify small molecule agonists of the estrogen related receptor signaling pathway with the pleiotropic PPARgamma coactivator (PGC) from Tox21 10K library (AID 1224842). Further: nearly all actives have a fitted effect of over 15% in size. A digest of the protocol:
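PGC/ERR reporter cells (NTP line) were seeded 2,000 per well, rested 6 h at 37 C/5% CO2, then pin-dosed with compounds in DMSO for 18 h at 37 C; luciferase read by One-Glo luminescence after 30 min at room temperature.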

Test [10] is described as follows: qHTS assay to identify small molecule agonists of the hypoxia (HIF-1) signaling pathway - cell viability counter screen (AID 1224844; calls by dose curve; further: nearly all actives have a fitted effect of over 50% in size). The method, boiled down:
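Tox21 10K compounds were added to HRE-bla ME-180 cells (0.5% dialyzed FBS) and incubated 17 hrs at 37C; ATP-based CellTiter-Glo luminescence then reported cell viability in the same wells.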

Test [11] in a line: qHTS assay to identify small molecule agonists of H2AX (AID 1224845; active means well fitted activation curve with a large enough effect in the signal ratio in the repeat runs, not every such curve was filed as active; the % refers to the signal ratio). A digest of the protocol: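 Wild-type CHO-K1 cells plated overnight, then exposed 3 hr at 37C to compounds at 15 concentrations (0.76% DMSO). Lysed, then HTRF anti-pH2AX(S139)-cryptate/anti-H2AX-d2 detection after 24 hr at room temperature; emissions 665 and 620 nm.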
The nature of test [12]: qHTS assay to identify small molecule agonists of the hypoxia (HIF-1) signaling pathway (AID 1224846; active means well fitted activation curve with a large enough effect in the signal ratio in the repeat runs, not every such curve was filed as active; the % refers to the signal ratio). The method, boiled down: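 Steps: seed ME-180 HRE-bla cells (2,000/well, 0.5% dialyzed FBS); incubate 5 hrs at 37C; pin-transfer compounds or DMSO; incubate 17 hrs; add LiveBLAzer B/G substrate CCF4-AM; measure reporter activation by FRET.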
Test [13] can be described thus: qHTS assay to identify small molecule agonists of H2AX - cell viability counter screen (AID 1224847; calls by dose curve; further: top concentration of the series differs between compounds; nearly all actives have a fitted effect of over 30% in size). The method, boiled down:
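CHO-K1 wt, 1000 cells/well, o/n 37C; cpds 15 conc, 3 h 37C, 0.76% DMSO; CellTiter-Glo, 30 min RT, luminescence.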

A short description of test [14]: qHTS assay to identify small molecule antagonists of the estrogen related receptor (ERR) signaling pathway from Tox21 library (AID 1224848). Further: nearly all actives have a fitted effect of over 50% in size. A digest of the protocol:
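Screening used an ERR reporter line supplied by NTP, exposed for 18 h at 37 C to library compounds delivered in DMSO. Signal was luciferase luminescence developed with ONE-Glo at room temperature for 30 min.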

A short description of test [15]: qHTS assay to identify small molecule agonists of the estrogen related receptor (ERR) signaling pathway from Tox21 library (AID 1224849; calls by dose curve; further: nearly all actives have a fitted effect of over 15% in size). Particulars: ERR reporter cell line, ONE-Glo luciferase, 18 h; at 92.4 µM (top of the series) unless noted. The method, boiled down:
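Agonist signal is luciferase luminescence from an ERR reporter cell line treated 18 h at 37 C with DMSO-dissolved compounds, read 30 min after ONE-Glo addition at room temperature.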

The nature of test [16]: qHTS RealTime-Glo MT Cell Viability Assay in HepG2 cells - 24 hour (AID 1224867). Further: nearly all actives have a fitted effect of over 50% in size. A digest of the protocol:
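Tox21 10K library screened in qHTS format on HepG2 cells carrying RealTime-Glo reagents. Compounds were added after a 5 h preincubation, and the luminescent signal from continuous culture was measured repeatedly during 40 h treatment.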

A short description of test [17]: qHTS RealTime-Glo MT Cell Viability Assay in HEK293 cells - 32 hour (AID 1224868). A digest of the protocol:
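Luminescence generated by NanoLuc from substrate produced by living HEK293 cells served as the viability signal. Each value reflects the reading at its stated time point during continuous 40 h compound exposure at 37 C.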

Test [18] is described as follows: A CellTox Green Cytotoxicity Assay to monitor cytotoxicity in HEK293 cells - 0 hour (AID 1224869). Further: nearly all actives have a fitted effect of over 50% in size. Further: potency means the concentration at half of the fitted maximal effect. A digest of the protocol: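 Cytotoxicity was tracked continuously in HEK293 cells by a DNA-binding dye excluded from viable cells. Compounds were transferred in DMSO 5 h after seeding; fluorescence was recorded at intervals up to 40 h.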
Test [19] addresses Thyrotropin receptor (Homo sapiens) (UniProt P16473). As to the kind of experiment: qHTS assay to identify small molecule agonists of the thyroid stimulating hormone receptor (TSHR) signaling pathway (AID 1224843; calls by dose curve; further: nearly all actives have a fitted effect of over 45% in size). The method, boiled down:
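Cell line HEK293 with TSHR; density 800/well. Exposure 30 min RT. Readout HTRF cAMP (cAMP-d2/anti-cAMP-cryptate), 1 h RT before reading.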

Test [20] can be described thus: qHTS RealTime-Glo MT Cell Viability Assay in HepG2 cells - 40 hour (AID 1224870). Further: nearly all actives have a fitted effect of over 50% in size. The method, boiled down:
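HepG2 cells mixed with RealTime-Glo MT reagents (NanoLuc plus cell-permeant prosubstrate) were seeded at 600 cells/well, incubated 5 h at 37 C/5% CO2, then pinned with compounds in DMSO; nonlytic luminescence tracked viability during 40 h treatment.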
On the % scale 0 is the no-effect control and ±100 the full control effect.

Sequence of Nuclear receptor subfamily 1 group I member 3 (Homo sapiens) (Q14994 whole entry, looked up): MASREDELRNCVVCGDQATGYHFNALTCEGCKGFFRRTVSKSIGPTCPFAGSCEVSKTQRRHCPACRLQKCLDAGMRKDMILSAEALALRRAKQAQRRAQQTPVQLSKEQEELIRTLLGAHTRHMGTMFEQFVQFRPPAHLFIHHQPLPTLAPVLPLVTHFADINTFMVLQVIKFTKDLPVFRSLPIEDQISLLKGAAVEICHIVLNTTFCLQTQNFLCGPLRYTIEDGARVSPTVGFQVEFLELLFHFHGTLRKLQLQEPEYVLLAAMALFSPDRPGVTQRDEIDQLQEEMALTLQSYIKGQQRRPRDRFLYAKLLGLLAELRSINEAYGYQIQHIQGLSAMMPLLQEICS
Sequence of Luciferin 4-monooxygenase (Photinus pyralis) (P08659 whole entry, looked up): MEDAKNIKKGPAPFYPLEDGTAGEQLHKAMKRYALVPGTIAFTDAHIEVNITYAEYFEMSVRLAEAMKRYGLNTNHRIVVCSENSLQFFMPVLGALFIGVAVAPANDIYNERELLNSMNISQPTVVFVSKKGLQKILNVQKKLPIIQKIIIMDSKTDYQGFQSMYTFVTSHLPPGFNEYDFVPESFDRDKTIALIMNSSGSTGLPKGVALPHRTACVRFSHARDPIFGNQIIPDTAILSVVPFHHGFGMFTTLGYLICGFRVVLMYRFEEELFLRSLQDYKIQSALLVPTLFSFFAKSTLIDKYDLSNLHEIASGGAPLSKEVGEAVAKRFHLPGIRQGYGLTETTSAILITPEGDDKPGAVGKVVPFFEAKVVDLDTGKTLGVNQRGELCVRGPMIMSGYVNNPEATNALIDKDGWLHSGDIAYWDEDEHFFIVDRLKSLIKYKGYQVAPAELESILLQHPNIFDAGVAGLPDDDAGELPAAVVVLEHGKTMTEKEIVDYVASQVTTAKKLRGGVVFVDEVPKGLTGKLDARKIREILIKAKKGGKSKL
Sequence of Thyrotropin receptor (Homo sapiens) (P16473 whole entry, looked up): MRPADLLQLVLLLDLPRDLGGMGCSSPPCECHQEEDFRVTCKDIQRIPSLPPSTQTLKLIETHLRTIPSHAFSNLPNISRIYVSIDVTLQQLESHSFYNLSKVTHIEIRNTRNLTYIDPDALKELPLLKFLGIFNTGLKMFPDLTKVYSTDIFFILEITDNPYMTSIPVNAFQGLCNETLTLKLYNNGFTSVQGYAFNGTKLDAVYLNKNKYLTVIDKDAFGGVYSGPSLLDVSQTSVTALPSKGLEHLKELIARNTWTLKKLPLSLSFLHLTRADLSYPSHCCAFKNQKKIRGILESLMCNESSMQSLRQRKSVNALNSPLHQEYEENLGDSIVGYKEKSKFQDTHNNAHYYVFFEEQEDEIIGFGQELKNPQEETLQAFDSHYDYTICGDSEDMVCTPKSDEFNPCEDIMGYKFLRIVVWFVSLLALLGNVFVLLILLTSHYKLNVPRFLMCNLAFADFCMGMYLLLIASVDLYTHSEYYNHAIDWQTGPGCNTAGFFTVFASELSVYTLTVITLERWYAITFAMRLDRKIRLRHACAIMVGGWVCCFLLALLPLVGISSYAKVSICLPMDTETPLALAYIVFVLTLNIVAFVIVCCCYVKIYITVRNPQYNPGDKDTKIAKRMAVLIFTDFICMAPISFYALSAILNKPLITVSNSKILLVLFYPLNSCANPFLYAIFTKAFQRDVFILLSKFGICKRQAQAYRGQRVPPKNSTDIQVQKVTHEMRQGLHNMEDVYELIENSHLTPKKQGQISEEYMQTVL

For the compound `C[C@@H]1CN(c2c(F)c(F)c3c(=O)c(C(=O)O)cn(C4CC4)c3c2F)C[C@H](C)N1`, the viability change, negative = cytotoxic was 2.27% [at 19 µM] in test [1], 4.91% [at 19 µM] in test [3] and 2.41% [at 19 µM] in test [7]. Also, the activity change, negative = inhibition in test [2] was 4.05% [at 23.6 µM]. The activity change, negative = cytotoxicity was 2.19% [at 19 µM] in test [4], 2.14% [at 15.8 µM] in [10], 5.9% [at 31.6 µM] in [13] and 0.621% [at 15.8 µM] in test [16]. The activity, negative = inhibition in [5] was 14.9% [at 19 µM]; in test [8], 20.9% [at 19 µM]; in test [14], 2.94% [at 19 µM]. The activation in test [6] was 0.519% [at 19 µM]; in test [9], 6.21% [at 19 µM]; in [12], 0.101% [at 15.8 µM]. In addition, the activation (H2AX phosphorylation) in test [11] was -0.115% [at 31.6 µM]. For the same compound, in test [15], the activity change, positive = activation is 1.67% [at 19 µM] (active). The activity change, negative = cytotoxic in test [17] was 11.6% [at 15.8 µM]. Further, the cytotoxicity in test [18] was 5.43% [at 15.8 µM].

`CO[Si](C)(C)OC`: the Potency entry in test [1], in test [2], in [3], in [4], in test [5] and in test [6] was “inactive” each time. Besides, the Potency entry in test [7], in [8], in test [9], in test [19], in test [10] and in [11] was “inactive” each time. The Potency entry in [13], in test [14], in test [16], in test [17], in test [18] and in test [20] was “inactive” in each case. The compound was classed as inactive in [12]. Further, the activity change, positive = activation in [15] was 4.8%.

In the case of `Cc1ccc(C=O)s1`, the Potency result in test [1], in [2], in test [3], in [4], in test [5] and in test [6] was “inactive” each time. Further, the Potency result in test [7], in [8], in [9], in test [10], in test [13] and in [14] was “inactive” throughout. Moreover, the Potency entry in test [17] and in test [20] was “inactive” each time. Also, in [12], the call was inactive. Also, the activity change, positive = activation in [15] was 3.35%. The Potency in test [18] is 24.5 µM (active).

On to `CCOc1ccc(NC(N)=O)cc1`, for which the Potency result in test [1], in [2], in [3], in test [4], in [5] and in test [6] was “inactive” throughout. Also, the Potency result in [7], in test [8], in [9], in test [19], in test [10] and in test [11] was “inactive” in each case. Also, the Potency entry in [13], in test [14], in test [16], in [17], in [18] and in test [20] was “inactive” each time. Further, the compound was called inactive in [12]. Further, the activity change, positive = activation in test [15] was 1.88%.

Consider `CCCCCCCOC(=O)CCC`, for which the Potency result in test [1], in test [2], in test [3], in test [4], in [5] and in test [6] was “inactive” throughout. The Potency result in test [7], in [8], in [9], in test [19], in test [10] and in test [11] was “inactive” throughout. Further, the Potency result in test [13], in test [14], in test [17], in [18] and in test [20] was “inactive” in each case. The call in [12] was inactive. For the same compound, the activity change, positive = activation in [15] was -0.487%.

In the case of `CCCOc1ccc2c(c1)CC[C@@H]1[C@@H]2CC[C@]2(C)C(OC)CC[C@@H]12` (some centres not stated), the Potency result in [1], in test [2], in [3], in [4], in [5] and in [6] was “inactive” in each case. Also, the Potency entry in test [7], in test [8], in test [9], in test [10], in test [11] and in test [14] was “inactive” in each case. Moreover, the Potency result in test [16], in [17], in test [18] and in test [20] was “inactive” in each case. For the same compound, in test [15], the activity change, positive = activation is -2.22% [at 42.5 µM].

Regarding `Cc1c(C(=O)NCCO)[n+](=O)c2ccccc2n1[O-]`, the Potency result in test [1], in test [2], in test [3], in test [4], in test [5] and in test [6] was “inactive” each time. Besides, the Potency result in [7], in test [19], in [10], in test [11], in test [13] and in test [16] was “inactive” each time. Also, the Potency result in test [17], in [18] and in test [20] was “inactive” each time. The call in test [12] was inactive.
